# The list is not random: actives were taken first. Their share in the collection is about 11%.
# NPR1 antag: human Npr1 receptor antagonism | P16066 | AID 1347048 | HEK293 hNpr1 GloSensor cGMP, ANP-stimulated luminescence | Potency, µM (highest dose often 46.3 µM), for inactives: top-dose activity change, negative = inhibition, most hits filed as inhibitors | 76,000 compounds, 1.6% hits; calls by dose curve; note: % is set by controls: 0 for no effect and ±100 for the full control effect; nearly all actives have a fitted effect of over 60% in size
#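 HEK293 cells stably expressing human Npr1 and cGMP GloSensor pGS-40F, loaded 2 h with 2% GloSensor reagent, given compound 30 min at room temperature. Luminescence read before and 20 min after 0.1 nM hNppA.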
# NIH3T3 tox: kills NIH 3T3 cells; NIH 3T3 viability, CellTiter-Glo ATP luminescence, 48-72 h; Potency, µM (doses to about 96.7 µM), for inactives: at the top dose activity change, negative = cytotoxicity, most hits filed as inhibitors; 94,000 compounds, 4.3% hits; note: % is set by controls: 0 for no effect and ±100 for the full control effect; nearly all actives have a fitted effect of over 55% in size
#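 Cytotoxicity was measured by CellTiter-Glo ATP luminescence after 48 or 72 h compound exposure at 37 °C. Mouse NIH 3T3 fibroblasts were seeded at 400 cells/well and dosed by 23 nL pin transfer.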
# FLuc inh-1: Photinus pyralis luciferase inhibition; purified P. pyralis luciferase, luminescence, biochemical; Potency, µM (doses to about 115 µM), most hits filed as inhibitors; 76,000 compounds, 2.5% hits; note: % is set by controls: 0 for no effect and ±100 for the full control effect; nearly all actives have a fitted effect of over 65% in size
# Target sequence (P08659 whole entry, looked up): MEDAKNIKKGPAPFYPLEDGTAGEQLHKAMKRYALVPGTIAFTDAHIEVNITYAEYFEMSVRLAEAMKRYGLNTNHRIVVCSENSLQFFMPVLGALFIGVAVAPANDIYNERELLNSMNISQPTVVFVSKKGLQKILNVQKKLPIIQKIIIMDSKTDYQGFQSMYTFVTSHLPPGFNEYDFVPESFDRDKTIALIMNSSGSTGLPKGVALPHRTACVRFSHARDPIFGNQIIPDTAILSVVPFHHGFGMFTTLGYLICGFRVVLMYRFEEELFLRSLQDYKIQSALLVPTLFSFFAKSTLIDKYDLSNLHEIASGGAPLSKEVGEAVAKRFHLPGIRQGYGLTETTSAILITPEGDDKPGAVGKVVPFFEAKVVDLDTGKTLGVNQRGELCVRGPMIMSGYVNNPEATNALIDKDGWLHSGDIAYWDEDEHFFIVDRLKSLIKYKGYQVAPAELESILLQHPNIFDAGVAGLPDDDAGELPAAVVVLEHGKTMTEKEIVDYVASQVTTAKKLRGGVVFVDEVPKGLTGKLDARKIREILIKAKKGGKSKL
#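 Luminescence read by CCD imager after adding enzyme (10nM final) to wells holding compound, titrated in qHTS. Substrates 10uM each D-luciferin and ATP; buffer 50mM Tris acetate pH 7.5, 10mM Mg acetate, Tween-20, BSA.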
# HEK293 tox: HEK 293 cell cytotoxicity; HEK 293 viability, ATP luminescence (CellTiter-Glo), 48-72 h; Potency, µM (series often up to 115 µM), for inactives: top-dose activity change, negative = cytotoxicity, hits mostly inhibitors; 94,000 compounds, 6.6% hits; AID 1345083; note: % is set by controls: 0 for no effect and ±100 for the full control effect; nearly all actives have a fitted effect of over 60% in size
#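 qHTS cytotoxicity; HEK 293, 250 cells/well; compound pinned; 48 or 72 hr, 37 degree Celsius, 5% CO2, 95% humidity; CellTiter-Glo, 10 min RT; luminescence (ATP).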
# FLuc SDR -ATP: stabilizes firefly luciferase without ATP; shares compounds with FLuc inh-1; Purified FLuc-C-HiBiT, Nano-Glo HiBiT luminescence, no ATP; Potency, µM (series often up to 32.7 µM), inactives show at the highest dose activation (signal gain), most hits filed as activators; 1,300 compounds, 7.8% hits; note: nearly all actives have a fitted effect of over 55% in size
# FLuc SDR ATP: stabilizes firefly luciferase with ATP present. Potency, µM (highest dose often 32.7 µM), for inactives: at the highest dose activation (gain of signal), usual class: activators. 1,300 compounds, 8.7% hits. purified FLuc-C-HiBiT + ATP, HiBiT complementation luminescence. shares compounds with FLuc inh-1;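 note: signal reports ligand binding via conformational change of the enzyme rather than luciferase catalysis; % of control where 0% means no effect; nearly all actives have a fitted effect of over 55% in size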
# FLuc inh-2: blocks firefly luciferase enzymatic activity; 1,300 compounds, 42% hits; shares compounds with FLuc inh-1; Potency, µM (doses to about 32.7 µM), for inactives: top-dose activity change, negative = inhibition, actives largely listed as inhibitors; purified FLuc-C-HiBiT enzyme, luciferin luminescence; note: % is set by controls: 0 for no effect and ±100 for the full control effect; nearly all actives have a fitted effect of over 70% in size
# Active calls of the source: *; i = inactive; ? = inconclusive; / = not tested or not shown; [ ] = another dose, or the depositor's remark. Unless noted, calls come from the whole dose curve; as a rule, active = well fitted curve in the direction sought with a large enough effect; inconclusive = small, poorly fitted or top-dose-only effect, or another doubt; inactive = no such curve, though single readings can be large; an effect the other way counts as inactive or inconclusive. Potency is the fitted concentration of half-maximal effect.
SMILES,NPR1 antag,NIH3T3 tox,FLuc inh-1,HEK293 tox,FLuc SDR -ATP,FLuc SDR ATP,FLuc inh-2
O=C1[C@@H]2C[C@@H](CN2Cc2ccc3c(c2)OCO3)Oc2ccccc2N1CC1CC1,-11.3%[70.6 µM],?,i,?,/,/,/
CCCc1noc(-c2nc(-c3ccccc3F)no2)n1,?,-11.9%,5.62µM*,-19.4%,14.3%,19.9%,?
Cc1ccc2c(c1)sc1nc(-c3cc4ccccc4oc3=O)cn12,/,/,/,/,28.6%,?,0.248µM*
COc1cccc(C(=O)NC2CCN(c3ccc4nnc(C5CC5)n4n3)C2)c1 (stereo unspecified),/,-23.3%,/,?,/,/,/
C=CCNC(=O)c1cccc2c(C)nnn12,-15.2%[70.6 µM],-12.9%[174 µM],14.1µM*,-15.5%[230 µM],10.8%[65.7 µM],14.1%[65.7 µM],-13.2%[65.7 µM]
O=C(Nc1ccccc1C(=O)O)c1cccc(S(=O)(=O)N2CCCC2)c1,/,/,/,/,17.3%,12.7%,?
CCc1cccc(-n2nnc(-c3nsc(NC(=O)c4cccs4)n3)c2C)c1,/,/,/,/,13.3%,14.4%,-18.6%
CCC(C(=O)NCCn1ccn2nc(-c3ccc(OC)cc3)cc2c1=O)c1ccccc1 (stereo unspecified),-16.9%,?,8.91µM*,?,25.3%,14.4%,?
COc1ccc(-c2cccc(C(=O)N3CCN(C(=O)c4ccccc4)CC3)c2)nn1,/,-26.3%,/,-13.9%,/,/,/
Cc1nc2c(c(-c3ccc(O)cc3)n1)CN(Cc1ccccc1)CCC2,0.0%,?,i,?,/,/,/
CNC(=O)c1cc(C2CC2)nc2c1c(C1CCCN(C(=O)Cc3ccc(OC)cc3)C1)nn2C (stereo unspecified),/,-11.7%,/,-18.0%,/,/,/
Cc1cccc(NC(=O)C2CCN(C(=O)c3ncn4c3COC(c3ccccc3)C4)CC2)c1 (stereo unspecified),-27.6%,1.4%,3.16µM*,5.3%,15.0%,1.97µM*,2.48µM*
COC(=O)C1=C(C)N=C2SC=C(CC(=O)NCCOc3ccccc3)N2C1c1cccc(OC)c1 (stereo unspecified),-23.9%,-26.9%,i,?,/,/,/
O=C(NCc1ccoc1)c1ccc2nc(-c3ccc(F)cc3)cn2c1,-6.1%,?,5.62µM*,?,20.3%,15.2%,?
CCCNC(=O)N1CCCCC1CCn1cc(-c2ccccc2)nn1 (stereo unspecified),/,-9.2%,/,i,/,/,/
COc1ncccc1-c1nccn2c(C3CN(Cc4c[nH]c5ccccc45)C3)ncc12,-17.0%[70.6 µM],?,i,?,/,/,/
c1cncc(Nc2cc3c(cn2)CN(Cc2cnc[nH]2)CCN3)c1,/,/,/,/,11.0%,8.7%,-8.4%
CC1(NC(=O)C2CC2)CN(Cc2nc(-c3ccccc3OCc3ccccc3)cs2)C1,-14.1%[70.6 µM],?,7.94µM*,79.4µM*,19.0%[49.3 µM],12.8%[49.3 µM],?
Cc1cc(C)cc(OCC(=O)Nc2ccc(-c3nc4ccccc4s3)cc2)c1,/,/,/,/,13.6%,10.2%,-1.2%
Cc1oc(C(O)c2cccc(O)c2)nc1C(=O)Nc1ccc2c(c1)CNC2=O (stereo unspecified),-4.3%[70.6 µM],?,i,-17.3%[172 µM],/,/,/
Cc1cccc(C(=O)N2CCC(Cc3nncn3Cc3ccccc3)CC2)c1,/,-10.2%,/,?,/,/,/
COC(=O)c1cccc(-c2noc(-c3ccccc3F)n2)c1,/,/,/,/,22.2%,18.4%,?
Cc1ccc2nc(-c3ccc4nc(-c5ccc(NC(=O)c6cccc(Cl)c6)cc5)sc4c3)sc2c1S(=O)(=O)O,/,/,/,/,2.0%,2.6%,?
Cc1noc(C)c1CNC(=O)c1cc2c(s1)CCN(C(=O)c1ccc(Cl)cc1)C2,-16.1%,?,i,?,/,/,/
CC1=C[C@@H](CNS(C)(=O)=O)[C@H](C(C)C)C[C@H]1Cc1nnc(-c2ccccc2F)o1,0.4%[70.6 µM],?,i,?,/,/,/
SMILES,NPR1 antag,NIH3T3 tox,FLuc inh-1,HEK293 tox,FLuc SDR -ATP,FLuc SDR ATP,FLuc inh-2
O=C(NCc1cc(F)ccc1F)C1CCN(C(=O)c2ncn3c2COC(c2ccccc2)C3)CC1 (stereo unspecified),-16.0%,-7.2%,2.24µM*,-10.1%,9.5%,?,3.13µM*
O=C(NC1CCN(c2ccc3nnc(-c4ccccc4)n3n2)C1)c1cccc(Cl)c1 (stereo unspecified),/,-23.1%,/,-7.5%,/,/,/
Cc1ccc(OCc2nnc(NC(=O)NCCc3cnc[nH]3)s2)cc1,1.9%,?,i,?,/,/,/
COCc1ccc2c(c1)c(OC(C)(C)C(=O)NCC1CCOCC1)nn2CCC(C)C,5.7%[70.6 µM],?,i,?,/,/,/
COc1cccc(CNC(=O)Nc2cccc(-c3ccc(N4CCOCC4)nn3)c2)c1,?,?,1.12µM*,?,?,?,2.79µM*
Cc1ccc2nc(-c3cccc(NC(=O)CSc4ccc(Cl)cc4)c3)oc2c1,/,/,/,/,31.4%,18.1%,?
Cn1cccc1CN1CCC2(CC1)CN(Cc1ccccc1)CC2CO (stereo unspecified),0.8%,?,i,?,/,/,/
Cc1noc(C)c1CC(=O)N1CCOc2c(cc(-c3nc4ccccc4s3)cc2OC2CCOC2)C1 (stereo unspecified),/,/,/,/,11.8%,11.5%,-3.6%
COc1ccc(CN2CCOC[C@H](OCC(=O)N(C)C)C2)cc1,-0.2%[70.6 µM],i,i,i,18.0%[49.3 µM],9.6%[49.3 µM],-1.3%[49.3 µM]
COc1ccc(N2CC(c3noc(-c4ccccc4F)n3)CC2=O)cc1OC (stereo unspecified),0.0%,-15.0%,i,-3.1%,/,/,/
Brc1ccc(-c2nc(-c3ccccn3)no2)o1,/,/,/,/,?,?,1.24µM*
CC(Oc1ccccc1F)C(=O)Nc1ccc(-c2nc3ccccc3s2)cc1 (stereo unspecified),/,/,/,/,16.0%,10.8%,?
Fc1ccc(Cc2cn3cc(-c4ccccc4)nc3s2)cc1,/,/,/,/,?,?,0.442µM*
Cn1ccc2c(C(=O)NCCc3cnc[nH]3)nc(-c3ccc(N4CCOCC4)cc3)cc21,-1.9%[70.6 µM],?,1µM*,?,?,?,4.53µM*
COc1cccc(CC(=O)Nc2ccc(-c3nc4ccccc4s3)cc2)c1,/,/,/,/,23.9%,19.4%,?
Cc1ccc(NC(=O)N2CCc3c(C(=O)NCCc4ccccn4)cccc32)cc1,-20.3%,?,5.62µM*,?,?,11.1µM*,4.42µM*
CCCn1ncc(-c2nc(-c3ccncc3)no2)c1C,?,?,2.51µM*,35.5µM*,?,?,8.81µM*
Cc1ccc2nc(-c3ccc(N=Nc4cc(S(=O)(=O)O)c5ccccc5c4O)cc3)sc2c1S(=O)(=O)O,/,/,/,/,1.5%,2.4%,12.4µM*
